HepG2 viability: qHTS for Inhibitors of TGF-b: Cytotox Counterscreen. HepG2 CAGA-GFP viability, ATP luminescence, 18 h. 0.76% of 410,000 active. Potency, µM (titrated, usually from 46.1 µM), for inactives: top-dose activity change, negative = cytotoxicity, most hits filed as cytotoxic
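HepG2 CAGA-GFP cells (1000/well, DMEM with 1% FBS) received compound, then TGF-beta at 500 pg/mL final, and were incubated 18 hours at 37 degrees C. Viability was read by CellTiter-Glo luminescence. Media-only wells were set as complete cell-killing and DMSO as no toxicity.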
ATXN2 expr inh: Primary qHTS for Inhibitors of ATXN expression; HEK-293 ATXN2-luciferase reporter, luminescence, 24 h; AID 1745845, 2022; Potency, µM (highest dose often 57 µM), inactives show at the top dose activity change, negative = inhibition, usual class: inhibitors; 0.72% of 360,000 active; further: on the % scale 0 is the no-effect control and ±100 the full control effect; nearly all actives have a fitted effect of over 55% in size
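qHTS (up to 57 uM final) was run with 24 h compound exposure of reporter cells at 37 °C. Each well was multiplexed: SteadyGlo luminescence measured ATXN2-luciferase expression after a fluorogenic Gly-Phe-AFC viability readout (25 uM final).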
S2 tox: Viability Counterscreen for Primary qHTS for Inhibitors of ATXN expression; S2 cells (HEK-293 line with an ATXN2-luciferase reporter) viability, CellTiter-Fluor protease fluorescence, 24 h; Potency, µM (highest dose often 56.7 µM), usual class: cytotoxic; 0.49% of 400,000 active; further: nearly all actives have a fitted effect of over 40% in size
TGFb SMAD3 inh: qHTS for Inhibitors of TGF-b | HepG2 CAGA-GFP TGF-b/SMAD3 reporter, GFP fluorescence, 18 h; TGF-beta stimulated, 500 pg/mL final | Potency, µM (series often up to 46.1 µM), for the others: top-dose activity, negative = inhibition, most hits filed as inhibitors | 1.2% of 410,000 active | AID 588855, 2011; further: on the % scale 0 is the no-effect control and ±100 the full control effect; nearly all actives have a fitted effect of over 65% in size
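Inhibition of TGF-beta-driven CAGA-GFP reporter expression in HEPG2 cells is measured by cellular GFP fluorescence after 18 h stimulation with 500 pg/mL recombinant TGF-beta in 1% FBS medium at 37 degrees C.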
KB-V1 cytotox: qHTS assay for MDR1-selective chemotherapeutics: Primary screen using the drug-selected MDR subline cells KB-V1; KB-V1 MDR cells viability, CellTiter-Glo, 72 h; Potency, µM (titrated, usually from 46.1 µM), actives largely listed as cytotoxic; 3.4% of 400,000 active; further: on the % scale 0 is the no-effect control and ±100 the full control effect; nearly all actives have a fitted effect of over 60% in size
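Potencies derive from concentration-effect curves fitted to normalized luminescence (CellTiter-Glo) of KB-V1 cells treated for 72 h at 37 degrees C in phenol-red-free DMEM containing 10% FBS.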
KB-3-1 tox: qHTS assay for MDR1-selective chemotherapeutics: Primary screen using the parental adenocarcinoma cell KB-3-1; KB-3-1 viability, CellTiter-Glo ATP luminescence, 72 h; Potency, µM (titrated, usually from 46.1 µM), most hits filed as cytotoxic; 1.4% of 400,000 active; AID 1347075, 2019; further: on the % scale 0 is the no-effect control and ±100 the full control effect; nearly all actives have a fitted effect of over 60% in size
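KB-3-1 parental drug-naive adenocarcinoma cells in DMEM/10% FBS, incubated 72 h at 37 C with pin-transferred compounds across a concentration series. Viability by CellTiter-Glo luminescence; concentration-response curves fitted after normalization.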
Starred values were filed as active, the others as inactive; i = inactive; ? = inconclusive; · = not tested or not shown. The list is not random: actives were taken first. Their share in the collection is about 5.9%. The call rests on the fitted dose curve; in most records, active means well fitted curve in the direction sought with a large enough effect; inconclusive means small, poorly fitted or top-dose-only effect, or another doubt; inactive means no such curve, though single readings can be large; an effect the other way counts as inactive or inconclusive. Potency means the concentration at half of the fitted maximal effect.

SMILES | HepG2 viability | ATXN2 expr inh | S2 tox | TGFb SMAD3 inh | KB-V1 cytotox | KB-3-1 tox
NS(=O)(=O)c1ccc(CCNc2nccn(-c3cccc(C(F)(F)F)c3)c2=O)cc1 | -20% | -6% | i | ? | i | i
Cc1ccccc1OCCCSc1nc2ccccc2[nH]1 | -16% | -3% | ? | ? | 12µM* | ?
COc1ccc(Cl)cc1NC(=O)c1cn(C2CCCC2)c(=O)c2c1c1ccccc1n2C | -9% | · | · | -4% | · | ·
Oc1ccc(Br)cc1-c1nc2cnccn2c1NC1CCCC1 | 11µM* | -16% | i | -28% | 23µM* | ?
CCn1c(N2CCN(S(=O)(=O)c3ccc(Cl)cc3)CC2)nc2ccccc21 | 2% | -31% | i | ? | 8.2µM* | ?
O=C(COc1ccccc1C(=O)Nc1cccnc1)Nc1ccc(Br)cc1 | 4% | · | · | 3% | i | i
O=C(CCl)Nc1ccc2c(c1)OCO2 | -52% | -16% | · | -15% | ? | 15µM*
CCOc1ccc(Br)cc1C1=CC(=O)C[C@H](c2ccc(OC)cc2)C1 | -1% | -5% | i | ? | 16µM* | 5.8µM*
O=C(NCCc1nc(-c2ccc(F)cc2)no1)c1ccc(F)cc1 | -78% | -17% | i | ? | i | i
Cc1nc2ccccc2nc1CN1CCOc2ccc(C(C)(O)COc3ccccc3)cc2C1 (centres undefined) | · | · | i | · | · | ·
COc1ccccc1CNC(=O)c1cc(-c2ccncc2)nc2c(Cl)cccc12 | -24% | 3% | i | 2% | i | i
COc1ccc(Nc2oc(COc3ccccc3F)nc2C#N)cc1 | -27% | ? | 35µM* | -2% | i | i
Cc1nc2ccccc2nc1OCc1cccc(Cl)c1 | -43% | -5% | i | 11µM* | i | i
Cc1ccc(C)c(N(CC(=O)Nc2cc(Cl)ccc2Oc2ccccc2)S(C)(=O)=O)c1 | -1% | -1% | i | ? | 21µM* | ?
COc1ccc(O)c(/C=N/Nc2nc(C)cc(-c3ccccc3)n2)c1 | -43% | -38% | ? | ? | ? | i
O=[N+]([O-])c1ccc(Sc2cccc[n+]2[O-])c2nonc12 | -115% | 5.3µM* | · | 1.3µM* | ? | ?
Cc1cc(C)c(C)c(S(=O)(=O)N2CCN(c3ncnc4ccccc34)CC2)c1C | -37% | · | i | ? | ? | 18µM*
COc1cccc(C2CNC3(CCCC(C)C3)c3[nH]c4ccccc4c32)c1OC (centres undefined) | -49% | · | 11µM* | ? | ? | i
COC(=O)c1ccccc1COc1cccn2c(N(C)Cc3cccs3)c(C)nc12 | -41% | 18µM* | i | ? | 18µM* | ?
NC(=O)SCC(=O)Nc1ccc(Cl)c(Cl)c1 | -61% | ? | i | 13µM* | i | i
COc1ccc(-c2cc(C(=O)N3CC4(C)CC3CC(C)(C)C4)no2)cc1OC (centres undefined) | 9% | -11% | i | 14% | 21µM* | i
N#CC1=C(N)CCC1 | 1% | · | · | 3% | i | i
CS(=O)(=O)Nc1cccc(NC(=O)c2cccc3c(-c4cccc(C(N)=O)c4)coc23)c1 | -3% | ? | i | 10% | i | ?
Fc1ccc(Nc2ccnc(Nc3ccc(F)cc3)n2)cc1 | -51% | 24% | i | 0% | 15µM* | i
CC(=O)Nc1ccc(NC(=O)C(Cc2ccccc2)NS(=O)(=O)c2ccc3c(c2)oc(=O)n3C)cc1 (centres undefined) | -4% | 9% | i | 16% | i | i
SMILES | HepG2 viability | ATXN2 expr inh | S2 tox | TGFb SMAD3 inh | KB-V1 cytotox | KB-3-1 tox
COc1ccc(Nc2cc(C)nc(NCc3ccccc3)n2)cc1 | -57% | -38% | i | 13µM* | ? | ?
COc1cccc(/C=N/NC(=O)c2cnccn2)c1OC | 13µM* | 14% | i | 0% | i | i
CCN(C(=O)CSc1nc2ccccc2nc1Cc1ccc(F)cc1)c1cccc(C)c1 | 2% | 13% | ? | 5% | i | i
CC(=O)c1cccc(NC(=O)C2CCN(c3ncnc4c3nc3n4CCCCC3)CC2)c1 | -25% | · | · | 18µM* | · | ·
COc1ccc(CC2(CO)CCN(Cc3ccc(OC(F)(F)F)cc3)CC2)cc1 | 20µM* | ? | ? | 14µM* | i | ?
c1ccc(-c2csc3ncnc(Sc4nnnn4-c4ccccc4)c23)cc1 | -85% | · | · | 11µM* | i | ?
CCCn1c(N)c(Sc2ccccc2)c(=O)n(CCC)c1=O | 0% | 11% | i | 0% | 13µM* | i
COc1ccc(N2CCN(C(=O)c3ccc(S(=O)(=O)N4CCCC4)cc3)CC2)cc1 | -11% | 2% | i | -16% | i | i
CCc1ccc(NC(=O)Cn2c(=O)n(CCCCC(=O)NCCc3ccccc3)c(=O)c3ccccc32)cc1 | 1% | -6% | i | -13% | ? | i
Cc1c(/C=N/NC(N)=O)c2ccccn2c1C(=O)c1ccc(F)cc1 | 1% | -5% | i | 8% | 18µM* | i
C=CC[C@@H](CC(=O)N(CCO)Cc1ccccc1)C(=O)N[C@@H](COC(=O)[C@@H](CC=C)CC(=O)OC(C)(C)C)Cc1c[nH]c2ccccc12 | -38% | 35µM* | 20µM* | ? | i | ?
Cc1ccc(NS(=O)(=O)c2cc3c(cc2F)NC(=O)CC3)cc1Cl | · | · | · | · | i | ?
O=S(=O)(c1ccc2[nH]c3c(c2c1)CCCC3)N1CCN(c2cccc(C(F)(F)F)c2)CC1 | -12% | -25% | ? | ? | i | i
COc1ccc([C@H]2CC(=O)C=C(c3cc(C)ccc3OC)C2)cc1 | -22% | -23% | ? | -26% | 5.8µM* | 21µM*
COc1cc(OC)c(NC(=O)Cn2cnc3nc4c(cc3c2=O)CCCC4)cc1Cl | -2% | 5% | i | 18% | i | i

Screening results from PubChem.
